Each structure is given as a SMILES string. The source made the active and inactive calls.

Drawing on PubChem BioAssay, this text covers z-score for 17 compounds.

The experiment in a line: basal CRE-LacZ reporter activity in PC12 – cell-based, unstimulated, primary screen (AID 1145). To be noted: no forskolin, luminescence, 4.5 h, higher = more signal, called active from +8 up or from −8 down.
Take `C=CCOC(=O)[C@H]1[C@@H]2C(=O)O[C@@H](c3ccccc3)[C@@H](c3ccccc3)N2[C@@H](c2ccc(OCCOC(=O)[C@H]3C[C@H]4C(=O)N5CCC[C@H]5C(=O)N4[C@H]3c3cccc(OCCO)c3)cc2)[C@]12C(=O)Nc1ccc(I)cc12`: the z-score is -0.134 (inactive).

With `CC(C)CN1CCc2nc(-c3ccccc3)c3c(c2CC1)CO[C@@H](C)C3`, the z-score is 0.738 (inactive).

For `CC(C)OC(=O)C=C1C[C@@H](c2ccc(C#N)cc2)O[C@@H](c2ccc(C#N)cc2)O1`, the z-score is 2.74 (inactive).

Take `C=CC[C@@H]1C=C[C@H](ON=C[C@@H](OC)[C@H](C)C=CCC(=O)OC)[C@@H](CO)O1`: the z-score is -0.957 (inactive).

For `CN1C(=O)C2C(C1=O)C1C=C(CCCO)C2C(c2ccc(CN3CCCC3)cc2)N1C` (configuration not stated), the z-score is -0.0743 (inactive).

In the case of `COCC(=C=CC[C@@H](O)c1ccccc1OCCO)CCO`, the z-score was 0.914 (inactive).

Turning to `COCCOC(=O)N1C(=O)[C@@]2(c3cc(C#CCNC(N)=O)ccc31)[C@H](c1ccc(O)cc1)N1[C@H](c3ccccc3)[C@H](c3ccccc3)OC(=O)[C@H]1[C@@H]2C(=O)N1CCCCCCC1`, the z-score is -1.57 (inactive).

`C=C(/C(=C/C[C@H](OC(=O)c1ccncc1)c1ccc(OCCO)cc1)c1cnc2ccccc2c1)C(C)C`: the z-score is 6.42 (inactive).

`Cc1cc2c(c(=O)o1)[C@H](O)[C@H]1O[C@H]1C2=O`: the z-score is -1.06 (inactive).

For the compound `COC(=O)[C@@H]1CC[C@H](C)[C@@H](c2ccc(C)cc2)N1C(=O)c1ccc(C=NOC[C@@H](O)COCc2ccco2)cc1`, the z-score was 5.89 (inactive).

As to `CO[C@@H]1COC(=O)[C@H](C)NC(=O)[C@@H](C)COC(=O)CCC[C@H]1C`, the z-score was 0.085 (inactive).

Take `CC(C)c1ccc(NN2C(C(O)c3ccc4c(c3)OCO4)C=CC3C(=O)N(c4ccccc4)C(=O)C32)cc1` (configuration not stated): the z-score is 0.629 (inactive).

As for `CCOC(=O)[C@H](Cc1ccccc1)NC(=O)CCC1CC(OC(=O)NCc2ccc3c(c2)OCO3)CC2(CCCC(COC(=O)NCc3ccccc3)O2)O1` (some centres not stated), the z-score was -0.155 (inactive).

As for `CC(C)(C)OC(=O)CC[C@]1(C(=O)NCc2ccccc2)N=C(c2ccc(OCCCO)cc2)O[C@H]1c1ccccc1`, the z-score is 0.699 (inactive).

Take `Cc1ccc(C2CC=C(C(=O)O)CN2S(=O)(=O)c2ccc(C)cc2)cc1` (configuration not stated): the z-score is -0.378 (inactive).

For `CC[C@@H](c1ccccc1)n1c(=O)n2n(c1=O)[C@H]1[C@H](O)[C@@H]3O[C@@H]3C(=NOCC=C(C)CCC=C(C)C)[C@H]1CC2`, the z-score was 1.07 (inactive).

As for `CC(CCC(=O)OC[C@H]1O[C@H](C#Cc2ccccc2)C=C[C@@H]1Oc1ccc(C)cc1)=NOC[C@@H](O)COCc1ccco1`, the z-score was 3.74 (inactive).
